Compounds without any hit were thinned out: in the full panel of roughly 79,000, 15% have a hit. Unmarked numbers belong to inactive results. Activity calls are given as the source filed them. Rule as the data show it: active = growth inhibition above about 70%; inactive = the rest.
What was measured:
[1] = NCI Yeast Anticancer Drug Screen. Data for the rad50 strain (AID 155);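 also: 0% = growth of vehicle-only cultures of the same strain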; conditions: S. cerevisiae rad50 strain growth inhibition; at 50.0 µM; hits give high values
Method in brief: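 Readout: growth inhibition relative to vehicle-treated cultures. Compound exposure was carried out in a genetically defined yeast strain deficient in DNA damage repair.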

[2] = NCI Yeast Anticancer Drug Screen. Data for the mec2-1 strain (AID 157); conditions: S. cerevisiae mec2-1 strain, at 50.0 µM, hits give high values
Method in brief: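 Test agents were screened against the mec2-1 yeast strain, with defined DNA repair or cell cycle alteration. Growth was scored as inhibition against vehicle-only controls.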

[3] = NCI Yeast Anticancer Drug Screen. Data for the sgs1 mgt1 strain (AID 161);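 also: 0% = growth of cultures given vehicle only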; conditions: S. cerevisiae sgs1 mgt1 strain, at 50.0 µM, hits give high values
Method in brief: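 Read-out: growth inhibition vs vehicle controls. Cells: mutant yeast strain deficient in DNA damage repair.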

[4] = NCI Yeast Anticancer Drug Screen. Data for the cln2 rad14 strain (AID 165);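 also: 0% = growth equal to vehicle treated cultures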; conditions: S. cerevisiae cln2 rad14 strain, at 50.0 µM, hits give high values
Method in brief: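 Growth of compound-exposed yeast (cln2 rad14 genotype) measured and expressed as inhibition relative to vehicle.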

[5] = NCI Yeast Anticancer Drug Screen. Data for the bub3 strain (AID 167); conditions: S. cerevisiae bub3 mutant strain, at 50.0 µM, hits give high values
Method in brief: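 Readout: yeast growth inhibition, expressed relative to vehicle-only wells. The test organism is a mutant strain from a panel with lesions in DNA repair or checkpoint genes.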

[6] = NCI Yeast Anticancer Drug Screen. Data for the mlh1 rad18 strain (AID 175); conditions: S. cerevisiae mlh1 rad18 strain growth inhibition; at 50.0 µM; hits give high values
Method in brief: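 In this whole-cell yeast screen, a strain with altered DNA damage repair is challenged with compound, and its growth is measured against matched vehicle-treated controls.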

Fc1ccc(Oc2nc3ccccc3nc2-c2ccccc2)cc1
growth inhibition [1]: -3.35%
growth inhibition [2]: 4.5%
growth inhibition [3]: -2.15%
growth inhibition [4]: 5.55%
growth inhibition [5]: -9.4%
growth inhibition [6]: 25.7%

CCCCCCC1NN(C(C)=O)C(CCCCCC)NN1C(C)=O (stereo not given)
growth inhibition [1]: 10.5%
growth inhibition [2]: -4.1%
growth inhibition [3]: 7.65%
growth inhibition [4]: 49.1%
growth inhibition [5]: 7.1%
growth inhibition [6]: -3.75%

COc1ccc(Cl)cc1NC(=O)CC(C)=O
growth inhibition [1]: -9.9%
growth inhibition [2]: -12.2%
growth inhibition [3]: 3.45%
growth inhibition [4]: 6.45%
growth inhibition [5]: -3.2%
growth inhibition [6]: -5.95%

CS/C1=C(\c2ccc(C)cc2)N(c2ccccc2)C(=O)C(=O)N(c2ccccc2)/C(c2ccc(C)cc2)=C(/SC)SS1
growth inhibition [1]: 12.2%
growth inhibition [2]: -27.1%
growth inhibition [3]: 2.9%
growth inhibition [4]: 3%
growth inhibition [5]: 8%
growth inhibition [6]: 12.5%

N/C=N/OC(=O)c1ccccc1
growth inhibition [1]: 11.5%
growth inhibition [2]: 14.4%
growth inhibition [3]: 11.8%
growth inhibition [4]: 4.7%
growth inhibition [5]: 0.5%
growth inhibition [6]: 8.25%

CNc1c(F)cc(C(=O)O)cc1F
growth inhibition [1]: -8.35%
growth inhibition [2]: 4.5%
growth inhibition [3]: -0.25%
growth inhibition [4]: -16.4%
growth inhibition [5]: -32.6%
growth inhibition [6]: 2.15%

O=[N+]([O-])c1ccc(-n2cccc2)cc1
growth inhibition [1]: -0.55%
growth inhibition [2]: 20%
growth inhibition [3]: -0.55%
growth inhibition [4]: 44.4%
growth inhibition [5]: -0.75%
growth inhibition [6]: -7.2%

c1ccc2c(C3CO3)c3ccc4ccccc4c3cc2c1 (stereo not given)
growth inhibition [1]: 99% (active)
growth inhibition [2]: 99.5% (active)
growth inhibition [3]: 99.5% (active)
growth inhibition [4]: 98.8% (active)
growth inhibition [5]: 99.2% (active)
growth inhibition [6]: 99.2% (active)

CCCCCCCC/C=C/CCCCCCCC(=O)OCC(C)(C)N1C(=O)CCC1=O
growth inhibition [1]: -11.2%
growth inhibition [2]: -20.4%
growth inhibition [3]: -12.6%
growth inhibition [4]: -11.2%
growth inhibition [5]: -3.45%
growth inhibition [6]: -7.3%

CN(CCNC(=O)NC1CCCCC1)c1ccccc1
growth inhibition [1]: 3.45%
growth inhibition [2]: 0.75%
growth inhibition [3]: 15.9%
growth inhibition [4]: 2.85%
growth inhibition [5]: 8.45%
growth inhibition [6]: 35.4%

O=C(N/C(=C\c1ccccc1[N+](=O)[O-])c1nc2ccccc2[nH]1)c1ccccc1
growth inhibition [1]: -3.4%
growth inhibition [2]: -1.45%
growth inhibition [3]: 1.2%
growth inhibition [4]: -1.15%
growth inhibition [5]: 6.85%
growth inhibition [6]: -1.7%

O=[N+]([O-])c1ccc(-c2csc(Nc3ccccn3)n2)o1
growth inhibition [1]: 81.1% (active)
growth inhibition [2]: 38.3%
growth inhibition [3]: 84.7% (active)
growth inhibition [4]: 31.4%
growth inhibition [5]: 40.8%
growth inhibition [6]: 92.5% (active)

Nc1c(Cl)ncnc1Nc1ccc(O)cc1
growth inhibition [1]: -3.85%
growth inhibition [2]: -1.2%
growth inhibition [3]: 5.2%
growth inhibition [4]: 5.8%
growth inhibition [5]: 24.8%
growth inhibition [6]: 1.4%

CCN(CC)CCNc1nnc(NCCN(CC)CC)c2cc3ccccc3cc12
growth inhibition [1]: 3.75%
growth inhibition [2]: 21%
growth inhibition [3]: -10.1%
growth inhibition [4]: -4.45%
growth inhibition [5]: -0.25%
growth inhibition [6]: 6.8%

CC(C)Cn1cnc2c(Cl)nc3ccccc3c21
growth inhibition [1]: -38.5%
growth inhibition [2]: 20.4%
growth inhibition [3]: 23.4%
growth inhibition [4]: 0.25%
growth inhibition [5]: 33.5%
growth inhibition [6]: -11.8%

Nc1ccn(CCC(COCc2ccccc2)COCc2ccccc2)c(=O)n1
growth inhibition [1]: 35.8%
growth inhibition [2]: -13.4%
growth inhibition [3]: 0.75%
growth inhibition [4]: -5.6%
growth inhibition [5]: -5.45%
growth inhibition [6]: 5.75%

CC(O)CNc1ncnc2ccccc12 (stereo not given)
growth inhibition [1]: -13.5%
growth inhibition [2]: -12.2%
growth inhibition [3]: -3.15%
growth inhibition [4]: -5.1%
growth inhibition [5]: 9.15%
growth inhibition [6]: 4.05%

CCC1(CC)CC(=O)NC1=O
growth inhibition [1]: -4.95%
growth inhibition [2]: -11.6%
growth inhibition [3]: -40.5%
growth inhibition [4]: 1.5%
growth inhibition [5]: -26%
growth inhibition [6]: -11.1%

O=[N+]([O-])c1ccc(S(=O)(=O)c2ccc(N=CN3CCCC3)cc2)cc1
growth inhibition [1]: 22.9%
growth inhibition [2]: 16.4%
growth inhibition [3]: 18.4%
growth inhibition [4]: 4.05%
growth inhibition [5]: 18%
growth inhibition [6]: 23%

CC(c1ccccc1)C(OCc1ccccc1)OCc1ccccc1 (stereo not given)
growth inhibition [1]: -17.1%
growth inhibition [2]: 9.15%
growth inhibition [3]: 4.55%
growth inhibition [4]: -36.5%
growth inhibition [5]: 22.6%
growth inhibition [6]: 1.2%

O=C1/C(=C/c2ccc(O)cc2)CCC/C1=C\c1ccc(O)cc1
growth inhibition [1]: 3.9%
growth inhibition [2]: 1.85%
growth inhibition [3]: 5.2%
growth inhibition [4]: 23.1%
growth inhibition [5]: -7.05%
growth inhibition [6]: 1.45%

CNC(=O)c1nnn(Cc2ccc(OC)cc2)c1Cl
growth inhibition [1]: -8.05%
growth inhibition [2]: -8.9%
growth inhibition [3]: -14.7%
growth inhibition [4]: -69%
growth inhibition [5]: -1.3%
growth inhibition [6]: -8.15%

Cn1cnc2cc3c(cc2c1=O)nc1n3CCCC1
growth inhibition [1]: -1.7%
growth inhibition [2]: -2.5%
growth inhibition [3]: -12.6%
growth inhibition [4]: -12.4%
growth inhibition [5]: -6.75%
growth inhibition [6]: -6.8%

O=C(O)CCCCC(=O)c1ccccc1
growth inhibition [1]: 30.6%
growth inhibition [2]: 12.2%
growth inhibition [3]: 21%
growth inhibition [4]: -0.25%
growth inhibition [5]: 26.6%
growth inhibition [6]: 24.9%

Cc1ccc(N2C(=O)/C(=C/c3ccc(N(CCC#N)CCC#N)cc3C)N=C2c2cc([N+](=O)[O-])ccc2Cl)cc1
growth inhibition [1]: 8.85%
growth inhibition [2]: 14.5%
growth inhibition [3]: 32.6%
growth inhibition [4]: 35.2%
growth inhibition [5]: 30.4%
growth inhibition [6]: 19.9%

N=C(N)S/C=C/C(=O)O
growth inhibition [1]: -18.8%
growth inhibition [2]: -17.4%
growth inhibition [3]: -20.5%
growth inhibition [4]: -4.65%
growth inhibition [5]: -13.8%
growth inhibition [6]: -19.6%

CSc1n[nH]c(NC(=O)c2ccccc2Br)n1
growth inhibition [1]: 4.2%
growth inhibition [2]: -0.9%
growth inhibition [3]: 29.4%
growth inhibition [4]: -19.6%
growth inhibition [5]: 3.65%
growth inhibition [6]: 30.5%

COc1cc(C=Nc2ccccc2)ccc1OC(=O)c1ccccc1
growth inhibition [1]: 15.8%
growth inhibition [2]: 23.2%
growth inhibition [3]: 17.6%
growth inhibition [4]: 28.7%
growth inhibition [5]: 16.9%
growth inhibition [6]: 14.6%

S=c1nc[nH]c2c1ncn2C1CCCC1
growth inhibition [1]: -2.25%
growth inhibition [2]: -4.75%
growth inhibition [3]: -4.55%
growth inhibition [4]: -14.9%
growth inhibition [5]: -0.3%
growth inhibition [6]: -3.1%

CCCCCCCCCCCCCCCCCCCCCCBr
growth inhibition [1]: 4.95%
growth inhibition [2]: 4.8%
growth inhibition [3]: 16.8%
growth inhibition [4]: 21.4%
growth inhibition [5]: -2.75%
growth inhibition [6]: 14.3%

NC(=O)NCc1ccc(CNC(N)=O)cc1
growth inhibition [1]: 11.3%
growth inhibition [2]: 15.1%
growth inhibition [3]: -2.9%
growth inhibition [4]: -61.5%
growth inhibition [5]: 3.25%
growth inhibition [6]: 3.35%

O=[N+]([O-])c1cccc(C2=NON(c3ncccn3)C3N=CC=CN23)c1 (stereo not given)
growth inhibition [1]: 11.9%
growth inhibition [2]: -17.7%
growth inhibition [3]: 14.3%
growth inhibition [4]: -4.9%
growth inhibition [5]: -9.65%
growth inhibition [6]: 26.1%

Cc1cccc(/C=N\N=C\c2cccc(C)n2)n1
growth inhibition [1]: 3.9%
growth inhibition [2]: -10.2%
growth inhibition [3]: -3.25%
growth inhibition [4]: -3%
growth inhibition [5]: -1.45%
growth inhibition [6]: 23.3%

O=C(O)CNc1ncnc2[nH]ncc12
growth inhibition [1]: 7%
growth inhibition [2]: -25.1%
growth inhibition [3]: 2.85%
growth inhibition [4]: 3.8%
growth inhibition [5]: -8.1%
growth inhibition [6]: 6%

Cc1ccc(NC(=O)Oc2ccccc2C(=O)OCc2ccccc2)cc1
growth inhibition [1]: 5.3%
growth inhibition [2]: 7.1%
growth inhibition [3]: 6.25%
growth inhibition [4]: 20.1%
growth inhibition [5]: 8.25%
growth inhibition [6]: 1.25%

C1CCc2nc3c(nc2C1)CCCC3
growth inhibition [1]: 9.75%
growth inhibition [2]: 1.6%
growth inhibition [3]: 1.7%
growth inhibition [4]: -9.65%
growth inhibition [5]: -0.5%
growth inhibition [6]: 7%

CCOC(=O)COS(=O)(=O)C(F)(F)F
growth inhibition [1]: 21.6%
growth inhibition [2]: -12.7%
growth inhibition [3]: -11.4%
growth inhibition [4]: 2.95%
growth inhibition [5]: 3.5%
growth inhibition [6]: -10.7%

CN1CCc2c1nc(-c1ccc(Cl)cc1)c1c2N(C)CC1
growth inhibition [1]: 5.15%
growth inhibition [2]: 1.5%
growth inhibition [3]: 0%
growth inhibition [4]: 9%
growth inhibition [5]: -9.55%
growth inhibition [6]: -7.35%

O=C(O)C1CC[N-]CC1.O=C(O)C1CC[N-]CC1.[NH2-].[NH2-].[Pt+4]
growth inhibition [1]: -5.4%
growth inhibition [2]: 14.8%
growth inhibition [3]: 2.2%
growth inhibition [4]: 12.7%
growth inhibition [5]: 2.6%
growth inhibition [6]: 18.4%

NS(=O)(=O)c1ccc(Nc2c3ccccc3nc3ncccc23)cc1
growth inhibition [1]: -6.85%
growth inhibition [2]: 7.35%
growth inhibition [3]: 13.9%
growth inhibition [4]: -11.8%
growth inhibition [5]: 9.2%
growth inhibition [6]: 16.9%

From PubChem BioAssay (NCI)
